# According to PMC7862700, “An all-to-all approach to the identification of sequence-specific readers for epigenetic DNA modifications on cytosine”:
# How the values were obtained:
# Experiment in all cases: DAPPL (digital affinity profiling via proximity ligation, sequencing); 10 mM Tris-HCl pH 7.5, 50 mM NaCl, 1 mM DTT, 4% glycerol, room temperature, 30 min; GST-TFs on glutathione beads, 16-mer random dsDNA library, 0.1% formaldehyde crosslink after washing; high values mean tight binding
# FLI1 = molecular target: T1, FLI1 (Homo sapiens, UniProt Q01543 1-452); settings: protein: recombinant; tags: N-terminal GST; dsDNA, one strand shown
# T1 sequence: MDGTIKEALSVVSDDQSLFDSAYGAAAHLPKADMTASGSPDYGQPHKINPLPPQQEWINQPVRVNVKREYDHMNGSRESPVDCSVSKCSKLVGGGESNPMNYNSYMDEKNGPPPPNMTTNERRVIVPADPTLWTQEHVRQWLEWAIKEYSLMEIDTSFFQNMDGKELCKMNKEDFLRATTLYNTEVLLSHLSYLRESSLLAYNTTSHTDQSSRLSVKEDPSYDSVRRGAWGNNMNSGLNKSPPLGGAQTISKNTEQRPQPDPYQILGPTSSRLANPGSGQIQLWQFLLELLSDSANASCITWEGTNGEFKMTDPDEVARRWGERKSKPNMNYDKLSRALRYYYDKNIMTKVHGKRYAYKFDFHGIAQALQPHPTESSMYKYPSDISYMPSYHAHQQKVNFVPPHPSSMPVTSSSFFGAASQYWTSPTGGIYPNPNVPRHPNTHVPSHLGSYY
# How it was run: (§1)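 Sequencing on an Illumina NextSeq500 followed washing, crosslinking with 0.1% formaldehyde, proximity ligation (BsaI/T4 ligase, 1 h, 37 °C) and PCR amplification of pools that had been incubated for 30 min at room temperature with 200 nmole of a random double-stranded 16-mer DNA library in Tris/NaCl/DTT/glycerol buffer. Each pool held DNA-barcoded human transcription factors, expressed in yeast as GST fusions and captured on glutathione beads, plus a tag-only sample. Binding signal is a hexamer's read frequency for a factor divided by its frequency in the tag-only sample.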
# ELK1 = molecular target: T2, ELK1 (Homo sapiens, UniProt P19419 1-428); settings: protein: recombinant; tags: N-terminal GST; dsDNA, one strand shown
# T2 sequence: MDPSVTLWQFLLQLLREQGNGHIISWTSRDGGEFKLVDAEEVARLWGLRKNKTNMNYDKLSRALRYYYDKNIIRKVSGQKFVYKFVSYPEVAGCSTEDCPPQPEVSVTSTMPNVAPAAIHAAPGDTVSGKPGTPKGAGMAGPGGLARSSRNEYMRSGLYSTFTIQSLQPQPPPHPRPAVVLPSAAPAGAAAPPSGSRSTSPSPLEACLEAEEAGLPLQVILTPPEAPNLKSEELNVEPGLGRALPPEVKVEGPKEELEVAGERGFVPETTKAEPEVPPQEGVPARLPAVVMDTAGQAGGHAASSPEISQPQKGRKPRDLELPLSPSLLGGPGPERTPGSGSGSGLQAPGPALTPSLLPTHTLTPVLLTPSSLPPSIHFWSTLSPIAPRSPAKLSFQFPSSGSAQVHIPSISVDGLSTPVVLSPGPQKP
# How it was run: as §1
# GABPA = molecular target: T3, GABPA (Homo sapiens, UniProt Q06546 1-454); settings: protein: recombinant; tags: N-terminal GST; dsDNA, one strand shown
# T3 sequence: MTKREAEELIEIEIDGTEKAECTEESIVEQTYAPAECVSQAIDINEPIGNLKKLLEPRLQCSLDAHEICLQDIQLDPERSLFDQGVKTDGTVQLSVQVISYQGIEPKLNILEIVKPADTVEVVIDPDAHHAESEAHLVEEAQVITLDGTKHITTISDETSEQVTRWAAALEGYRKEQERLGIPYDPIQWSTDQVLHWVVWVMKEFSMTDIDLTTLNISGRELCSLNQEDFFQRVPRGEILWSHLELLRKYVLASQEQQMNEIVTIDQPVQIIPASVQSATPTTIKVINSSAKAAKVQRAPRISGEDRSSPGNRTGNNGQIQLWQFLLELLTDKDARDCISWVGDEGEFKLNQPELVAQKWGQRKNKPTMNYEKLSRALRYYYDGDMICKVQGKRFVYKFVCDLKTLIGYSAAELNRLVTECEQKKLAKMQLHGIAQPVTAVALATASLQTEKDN
# How it was run: as §1
# ERG = molecular target: T4, ERG (Homo sapiens, UniProt P11308 1-479); settings: protein: recombinant; tags: N-terminal GST; dsDNA, one strand shown
# T4 sequence: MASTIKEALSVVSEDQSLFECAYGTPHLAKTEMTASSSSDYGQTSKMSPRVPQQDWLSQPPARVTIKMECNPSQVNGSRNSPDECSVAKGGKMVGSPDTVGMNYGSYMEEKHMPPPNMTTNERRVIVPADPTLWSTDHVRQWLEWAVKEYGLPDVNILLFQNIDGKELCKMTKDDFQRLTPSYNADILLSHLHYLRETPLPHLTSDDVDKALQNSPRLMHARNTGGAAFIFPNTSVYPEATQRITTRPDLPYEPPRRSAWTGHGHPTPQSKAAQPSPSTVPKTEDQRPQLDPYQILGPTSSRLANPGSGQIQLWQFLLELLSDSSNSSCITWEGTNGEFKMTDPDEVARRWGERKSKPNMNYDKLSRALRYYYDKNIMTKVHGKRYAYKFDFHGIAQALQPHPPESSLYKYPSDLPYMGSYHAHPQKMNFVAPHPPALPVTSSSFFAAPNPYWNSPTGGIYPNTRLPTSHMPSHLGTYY
# How it was run: as §1
# ELF1 = ELF1 (Homo sapiens, UniProt P32519 1-619); settings: protein: recombinant; tags: N-terminal GST; dsDNA, one strand shown
# How it was run: as §1
# EHF = molecular target: T5, EHF (Homo sapiens, UniProt Q9NZC4 1-300); settings: protein: recombinant; tags: N-terminal GST; dsDNA, one strand shown
# T5 sequence: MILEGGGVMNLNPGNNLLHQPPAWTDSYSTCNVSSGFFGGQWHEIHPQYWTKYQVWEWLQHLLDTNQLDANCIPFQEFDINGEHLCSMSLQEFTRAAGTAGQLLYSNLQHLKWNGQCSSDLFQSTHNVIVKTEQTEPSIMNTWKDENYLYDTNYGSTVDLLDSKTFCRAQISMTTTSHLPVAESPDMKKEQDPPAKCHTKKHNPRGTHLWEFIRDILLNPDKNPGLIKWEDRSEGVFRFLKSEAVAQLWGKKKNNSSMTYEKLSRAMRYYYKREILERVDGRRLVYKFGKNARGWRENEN
# How it was run: as §1
# SPI1 = SPI1 (Homo sapiens, UniProt P17947 1-270); settings: protein: recombinant; tags: N-terminal GST; dsDNA, one strand shown
# How it was run: as §1
# SPIB = SPIB (Homo sapiens, UniProt Q01892 1-262); settings: protein: recombinant; tags: N-terminal GST; dsDNA, one strand shown
# How it was run: as §1
# ELK3 = molecular target: T6, ELK3 (Homo sapiens, UniProt P41970 1-407); settings: protein: recombinant; tags: N-terminal GST; dsDNA, one strand shown
# T6 sequence: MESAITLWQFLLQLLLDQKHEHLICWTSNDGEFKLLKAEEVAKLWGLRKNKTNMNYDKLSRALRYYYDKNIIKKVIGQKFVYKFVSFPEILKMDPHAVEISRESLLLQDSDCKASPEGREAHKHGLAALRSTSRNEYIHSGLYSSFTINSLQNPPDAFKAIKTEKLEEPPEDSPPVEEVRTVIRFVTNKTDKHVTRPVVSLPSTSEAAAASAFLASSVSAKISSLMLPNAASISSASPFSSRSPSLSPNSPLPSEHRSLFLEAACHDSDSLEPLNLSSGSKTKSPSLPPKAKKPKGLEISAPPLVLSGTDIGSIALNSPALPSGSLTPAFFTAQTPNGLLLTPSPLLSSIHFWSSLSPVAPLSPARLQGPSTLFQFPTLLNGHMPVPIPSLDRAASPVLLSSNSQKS
# How it was run: as §1
# FEV = molecular target: T7, FEV (Homo sapiens, UniProt Q99581 1-238); settings: protein: recombinant; tags: N-terminal GST; dsDNA, one strand shown
# T7 sequence: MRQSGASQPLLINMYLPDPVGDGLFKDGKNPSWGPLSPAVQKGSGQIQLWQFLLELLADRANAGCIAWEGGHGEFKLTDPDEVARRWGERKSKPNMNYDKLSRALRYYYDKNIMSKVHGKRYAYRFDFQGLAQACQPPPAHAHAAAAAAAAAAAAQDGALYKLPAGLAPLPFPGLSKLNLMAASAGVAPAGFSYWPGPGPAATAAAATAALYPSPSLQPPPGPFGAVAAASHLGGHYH
# How it was run: as §1
# ETV5 = ETV5 (Homo sapiens, UniProt P41161 1-510); settings: protein: recombinant; tags: N-terminal GST; dsDNA, one strand shown
# How it was run: as §1
# HSF1 = HSF1 (Homo sapiens, UniProt Q00613 1-529); settings: protein: recombinant; tags: N-terminal GST; chain copies: 3; dsDNA, one strand shown
# How it was run: as §1
# SPIC = molecular target: T8, SPIC (Homo sapiens, UniProt Q8N5J4 1-248); settings: protein: recombinant; tags: N-terminal GST; dsDNA, one strand shown
# T8 sequence: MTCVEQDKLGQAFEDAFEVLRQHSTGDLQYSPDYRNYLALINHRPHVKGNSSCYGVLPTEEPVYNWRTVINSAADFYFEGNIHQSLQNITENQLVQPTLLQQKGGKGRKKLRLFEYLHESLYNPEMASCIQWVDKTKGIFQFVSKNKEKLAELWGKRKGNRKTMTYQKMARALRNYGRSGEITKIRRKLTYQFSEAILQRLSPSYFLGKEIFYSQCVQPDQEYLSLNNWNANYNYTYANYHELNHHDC
# How it was run: as §1
# ELF4 = ELF4 (Homo sapiens, UniProt Q99607 1-663); settings: protein: recombinant; tags: N-terminal GST; dsDNA, one strand shown
# How it was run: as §1
# ELK4 = molecular target: T9, ELK4 (Homo sapiens, UniProt P28324-2 1-405); settings: protein: recombinant; tags: N-terminal GST; dsDNA, one strand shown
# T9 sequence: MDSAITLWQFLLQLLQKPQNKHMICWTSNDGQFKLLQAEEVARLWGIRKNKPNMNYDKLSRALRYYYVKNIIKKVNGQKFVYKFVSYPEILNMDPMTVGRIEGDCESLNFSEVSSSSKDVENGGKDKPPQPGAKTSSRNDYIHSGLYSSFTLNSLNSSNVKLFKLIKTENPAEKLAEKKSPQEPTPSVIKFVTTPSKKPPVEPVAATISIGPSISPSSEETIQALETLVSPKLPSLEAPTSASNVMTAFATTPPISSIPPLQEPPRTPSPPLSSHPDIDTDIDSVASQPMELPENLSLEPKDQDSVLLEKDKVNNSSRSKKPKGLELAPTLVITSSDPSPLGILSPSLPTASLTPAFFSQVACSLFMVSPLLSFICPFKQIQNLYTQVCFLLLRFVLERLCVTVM
# How it was run: as §1
# ETV2 = molecular target: T10, ETV2 (Homo sapiens, UniProt O00321 1-342); settings: protein: recombinant; tags: N-terminal GST; dsDNA, one strand shown
# T10 sequence: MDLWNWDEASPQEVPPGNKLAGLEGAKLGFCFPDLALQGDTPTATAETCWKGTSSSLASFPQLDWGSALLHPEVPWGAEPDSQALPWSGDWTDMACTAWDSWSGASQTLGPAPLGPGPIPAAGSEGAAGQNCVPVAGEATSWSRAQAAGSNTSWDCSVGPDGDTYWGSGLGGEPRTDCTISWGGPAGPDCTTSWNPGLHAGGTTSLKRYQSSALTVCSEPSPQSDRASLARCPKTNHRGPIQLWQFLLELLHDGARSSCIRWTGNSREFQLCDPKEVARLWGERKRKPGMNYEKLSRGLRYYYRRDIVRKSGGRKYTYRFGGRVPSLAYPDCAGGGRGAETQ
# How it was run: as §1
# ELF3 = molecular target: T11, ELF3 (Homo sapiens, UniProt P78545 1-371); settings: protein: recombinant; tags: N-terminal GST; dsDNA, one strand shown
# T11 sequence: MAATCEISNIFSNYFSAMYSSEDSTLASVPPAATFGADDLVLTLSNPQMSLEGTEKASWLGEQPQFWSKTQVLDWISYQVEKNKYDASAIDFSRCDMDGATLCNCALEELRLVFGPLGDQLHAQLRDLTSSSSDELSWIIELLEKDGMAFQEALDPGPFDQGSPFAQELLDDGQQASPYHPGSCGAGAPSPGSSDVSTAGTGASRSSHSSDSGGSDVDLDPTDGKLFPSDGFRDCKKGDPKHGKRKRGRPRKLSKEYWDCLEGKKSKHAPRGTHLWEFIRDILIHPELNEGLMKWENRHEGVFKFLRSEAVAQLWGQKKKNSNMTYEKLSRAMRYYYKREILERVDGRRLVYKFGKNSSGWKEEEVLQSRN
# How it was run: as §1
# CRX = CRX (Homo sapiens, UniProt O43186 1-299); settings: protein: recombinant; tags: N-terminal GST; dsDNA, one strand shown
# How it was run: as §1
# ETV1 = ETV1 (Homo sapiens, UniProt P50549 1-477); settings: protein: recombinant; tags: N-terminal GST; dsDNA, one strand shown
# How it was run: as §1
# Chain of ELF4 (Q99607 whole entry): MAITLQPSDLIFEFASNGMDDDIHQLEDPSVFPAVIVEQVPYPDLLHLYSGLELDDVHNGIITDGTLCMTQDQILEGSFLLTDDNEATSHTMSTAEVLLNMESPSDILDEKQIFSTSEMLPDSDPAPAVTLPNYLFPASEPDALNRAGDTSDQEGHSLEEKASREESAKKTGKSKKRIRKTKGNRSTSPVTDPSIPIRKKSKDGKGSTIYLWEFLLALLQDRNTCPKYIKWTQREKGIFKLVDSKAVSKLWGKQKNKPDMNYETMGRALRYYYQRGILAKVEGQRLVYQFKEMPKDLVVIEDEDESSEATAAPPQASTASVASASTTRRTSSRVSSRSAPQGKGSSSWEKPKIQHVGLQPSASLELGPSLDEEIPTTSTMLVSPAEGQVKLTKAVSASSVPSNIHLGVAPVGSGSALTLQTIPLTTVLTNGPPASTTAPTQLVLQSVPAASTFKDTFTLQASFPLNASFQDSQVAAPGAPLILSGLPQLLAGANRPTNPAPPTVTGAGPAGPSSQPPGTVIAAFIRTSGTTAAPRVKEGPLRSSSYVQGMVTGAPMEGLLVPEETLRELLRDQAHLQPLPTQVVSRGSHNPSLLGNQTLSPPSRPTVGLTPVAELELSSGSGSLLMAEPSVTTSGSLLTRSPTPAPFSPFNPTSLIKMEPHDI
# Chain of CRX (O43186 whole entry): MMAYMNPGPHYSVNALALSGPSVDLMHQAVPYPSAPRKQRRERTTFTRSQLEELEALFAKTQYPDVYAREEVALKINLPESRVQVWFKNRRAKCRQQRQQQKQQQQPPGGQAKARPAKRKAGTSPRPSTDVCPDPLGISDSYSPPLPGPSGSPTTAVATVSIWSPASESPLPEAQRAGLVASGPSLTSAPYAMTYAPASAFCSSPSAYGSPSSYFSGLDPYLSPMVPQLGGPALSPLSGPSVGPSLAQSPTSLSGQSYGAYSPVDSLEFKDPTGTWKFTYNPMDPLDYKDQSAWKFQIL
# Chain of SPIB (Q01892 whole entry): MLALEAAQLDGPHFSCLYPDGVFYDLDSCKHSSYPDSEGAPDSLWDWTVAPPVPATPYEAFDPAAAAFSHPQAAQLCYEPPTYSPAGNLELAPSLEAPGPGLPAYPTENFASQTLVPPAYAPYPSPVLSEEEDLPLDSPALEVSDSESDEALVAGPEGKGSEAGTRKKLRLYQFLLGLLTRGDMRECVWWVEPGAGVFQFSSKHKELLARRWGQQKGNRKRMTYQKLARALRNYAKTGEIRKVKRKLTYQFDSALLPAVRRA
# Chain of ETV1 (P50549 whole entry): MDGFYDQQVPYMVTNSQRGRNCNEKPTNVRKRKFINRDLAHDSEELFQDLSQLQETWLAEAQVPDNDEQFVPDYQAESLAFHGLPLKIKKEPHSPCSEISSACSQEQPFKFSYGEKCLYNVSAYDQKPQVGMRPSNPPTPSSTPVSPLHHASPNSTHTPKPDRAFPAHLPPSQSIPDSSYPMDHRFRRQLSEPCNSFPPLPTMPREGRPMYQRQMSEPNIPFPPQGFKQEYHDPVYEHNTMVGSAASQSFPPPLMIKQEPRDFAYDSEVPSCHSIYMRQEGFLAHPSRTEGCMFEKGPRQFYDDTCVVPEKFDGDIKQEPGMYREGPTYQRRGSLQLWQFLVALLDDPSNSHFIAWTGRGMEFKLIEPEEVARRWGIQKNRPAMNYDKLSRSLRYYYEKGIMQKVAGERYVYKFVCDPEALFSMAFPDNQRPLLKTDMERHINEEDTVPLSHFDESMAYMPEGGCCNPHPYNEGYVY
# Chain of HSF1 (Q00613 whole entry): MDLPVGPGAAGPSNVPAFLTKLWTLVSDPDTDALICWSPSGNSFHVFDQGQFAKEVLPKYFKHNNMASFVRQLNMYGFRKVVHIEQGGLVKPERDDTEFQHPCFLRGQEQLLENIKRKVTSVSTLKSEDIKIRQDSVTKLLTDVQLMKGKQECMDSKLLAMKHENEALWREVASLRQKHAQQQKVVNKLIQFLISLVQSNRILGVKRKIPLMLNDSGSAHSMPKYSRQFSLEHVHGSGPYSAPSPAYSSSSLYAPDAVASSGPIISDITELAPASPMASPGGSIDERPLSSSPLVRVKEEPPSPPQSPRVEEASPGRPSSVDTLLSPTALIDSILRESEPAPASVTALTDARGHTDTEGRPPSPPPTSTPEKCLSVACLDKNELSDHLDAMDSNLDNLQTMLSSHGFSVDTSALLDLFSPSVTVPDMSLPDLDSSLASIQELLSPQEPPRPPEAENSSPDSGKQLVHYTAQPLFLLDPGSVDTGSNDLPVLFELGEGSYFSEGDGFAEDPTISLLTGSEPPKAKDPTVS
# Chain of ELF1 (P32519 whole entry): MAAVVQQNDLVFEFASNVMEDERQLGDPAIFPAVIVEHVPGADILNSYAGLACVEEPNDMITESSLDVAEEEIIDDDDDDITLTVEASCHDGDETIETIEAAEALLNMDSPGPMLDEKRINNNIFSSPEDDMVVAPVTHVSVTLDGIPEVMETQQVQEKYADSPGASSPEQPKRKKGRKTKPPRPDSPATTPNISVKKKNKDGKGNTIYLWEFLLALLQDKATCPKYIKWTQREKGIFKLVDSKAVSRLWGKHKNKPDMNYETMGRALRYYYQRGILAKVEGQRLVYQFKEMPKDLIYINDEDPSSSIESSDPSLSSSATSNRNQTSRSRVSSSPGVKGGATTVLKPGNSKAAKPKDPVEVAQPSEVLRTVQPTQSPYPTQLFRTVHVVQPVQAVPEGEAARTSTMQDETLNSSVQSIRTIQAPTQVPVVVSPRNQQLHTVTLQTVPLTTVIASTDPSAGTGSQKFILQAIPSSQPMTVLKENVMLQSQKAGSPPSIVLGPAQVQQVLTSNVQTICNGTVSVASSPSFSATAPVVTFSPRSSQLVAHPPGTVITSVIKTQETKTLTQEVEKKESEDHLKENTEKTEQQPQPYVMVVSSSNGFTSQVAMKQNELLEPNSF
# Chain of ETV5 (P41161 whole entry): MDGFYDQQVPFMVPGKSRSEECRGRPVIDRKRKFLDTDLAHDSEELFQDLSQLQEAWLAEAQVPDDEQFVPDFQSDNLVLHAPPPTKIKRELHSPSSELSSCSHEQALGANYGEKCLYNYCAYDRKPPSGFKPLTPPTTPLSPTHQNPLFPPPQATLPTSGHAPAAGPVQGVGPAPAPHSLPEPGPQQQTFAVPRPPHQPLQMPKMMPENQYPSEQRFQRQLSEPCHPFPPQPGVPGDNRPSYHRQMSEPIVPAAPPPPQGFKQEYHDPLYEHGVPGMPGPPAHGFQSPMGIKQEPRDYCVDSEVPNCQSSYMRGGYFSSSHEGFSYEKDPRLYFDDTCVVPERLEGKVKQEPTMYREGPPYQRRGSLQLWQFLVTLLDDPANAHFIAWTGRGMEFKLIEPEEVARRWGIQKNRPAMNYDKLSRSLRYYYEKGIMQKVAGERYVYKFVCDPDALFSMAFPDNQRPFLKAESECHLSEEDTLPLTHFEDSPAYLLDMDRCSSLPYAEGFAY
sequence,measurement,setting,value
AATAGT,binding signal,FLI1,"1.21 fold enrichment (6-mer frequency, TF over GST control)"
same,binding signal,ELK1,"1.2 fold enrichment (6-mer frequency, TF over GST control)"
same,binding signal,GABPA,"1.2 fold enrichment (6-mer frequency, TF over GST control)"
same,binding signal,ERG,"1.31 fold enrichment (6-mer frequency, TF over GST control)"
same,binding signal,ELF1,"1.19 fold enrichment (6-mer frequency, TF over GST control)"
same,binding signal,EHF,"1.23 fold enrichment (6-mer frequency, TF over GST control)"
same,binding signal,SPI1,"1.17 fold enrichment (6-mer frequency, TF over GST control)"
same,binding signal,SPIB,"1.22 fold enrichment (6-mer frequency, TF over GST control)"
same,binding signal,ELK3,"1.11 fold enrichment (6-mer frequency, TF over GST control)"
same,binding signal,FEV,"1.19 fold enrichment (6-mer frequency, TF over GST control)"
same,binding signal,ETV5,"1.27 fold enrichment (6-mer frequency, TF over GST control)"
same,binding signal,HSF1,"1.21 fold enrichment (6-mer frequency, TF over GST control)"
same,binding signal,SPIC,"1.28 fold enrichment (6-mer frequency, TF over GST control)"
same,binding signal,ELF4,"1.18 fold enrichment (6-mer frequency, TF over GST control)"
same,binding signal,ELK4,"1.46 fold enrichment (6-mer frequency, TF over GST control)"
same,binding signal,ETV2,"1.17 fold enrichment (6-mer frequency, TF over GST control)"
same,binding signal,ELF3,"1.26 fold enrichment (6-mer frequency, TF over GST control)"
same,binding signal,CRX,"1.19 fold enrichment (6-mer frequency, TF over GST control)"
same,binding signal,ETV1,"1.17 fold enrichment (6-mer frequency, TF over GST control)"
